These results are taken from ChEMBL document CHEMBL1961873, “Compounds: GSK PKIS; Assays: Nanosyn kinase panel” (2012).

Structures are written as SMILES. Values joined by “and” are separate entries in the source; they are usually repeats but may differ in a detail not shown here. Identical values can stand only once.

Test [1] addresses Fibroblast growth factor receptor 4 (Homo sapiens) (UniProt P22455). Particulars: at 1 µM.
Test [2] addresses Tyrosine-protein kinase Fgr (Homo sapiens) (UniProt P09769). Particulars: at 0.1 µM.
Test [3] shares this target. Particulars: at 1 µM.
For test [4], the target named is Vascular endothelial growth factor receptor 1 (Homo sapiens) (UniProt P17948). Particulars: at 0.1 µM.
Sequence of Vascular endothelial growth factor receptor 1 (Homo sapiens) (P17948 whole entry): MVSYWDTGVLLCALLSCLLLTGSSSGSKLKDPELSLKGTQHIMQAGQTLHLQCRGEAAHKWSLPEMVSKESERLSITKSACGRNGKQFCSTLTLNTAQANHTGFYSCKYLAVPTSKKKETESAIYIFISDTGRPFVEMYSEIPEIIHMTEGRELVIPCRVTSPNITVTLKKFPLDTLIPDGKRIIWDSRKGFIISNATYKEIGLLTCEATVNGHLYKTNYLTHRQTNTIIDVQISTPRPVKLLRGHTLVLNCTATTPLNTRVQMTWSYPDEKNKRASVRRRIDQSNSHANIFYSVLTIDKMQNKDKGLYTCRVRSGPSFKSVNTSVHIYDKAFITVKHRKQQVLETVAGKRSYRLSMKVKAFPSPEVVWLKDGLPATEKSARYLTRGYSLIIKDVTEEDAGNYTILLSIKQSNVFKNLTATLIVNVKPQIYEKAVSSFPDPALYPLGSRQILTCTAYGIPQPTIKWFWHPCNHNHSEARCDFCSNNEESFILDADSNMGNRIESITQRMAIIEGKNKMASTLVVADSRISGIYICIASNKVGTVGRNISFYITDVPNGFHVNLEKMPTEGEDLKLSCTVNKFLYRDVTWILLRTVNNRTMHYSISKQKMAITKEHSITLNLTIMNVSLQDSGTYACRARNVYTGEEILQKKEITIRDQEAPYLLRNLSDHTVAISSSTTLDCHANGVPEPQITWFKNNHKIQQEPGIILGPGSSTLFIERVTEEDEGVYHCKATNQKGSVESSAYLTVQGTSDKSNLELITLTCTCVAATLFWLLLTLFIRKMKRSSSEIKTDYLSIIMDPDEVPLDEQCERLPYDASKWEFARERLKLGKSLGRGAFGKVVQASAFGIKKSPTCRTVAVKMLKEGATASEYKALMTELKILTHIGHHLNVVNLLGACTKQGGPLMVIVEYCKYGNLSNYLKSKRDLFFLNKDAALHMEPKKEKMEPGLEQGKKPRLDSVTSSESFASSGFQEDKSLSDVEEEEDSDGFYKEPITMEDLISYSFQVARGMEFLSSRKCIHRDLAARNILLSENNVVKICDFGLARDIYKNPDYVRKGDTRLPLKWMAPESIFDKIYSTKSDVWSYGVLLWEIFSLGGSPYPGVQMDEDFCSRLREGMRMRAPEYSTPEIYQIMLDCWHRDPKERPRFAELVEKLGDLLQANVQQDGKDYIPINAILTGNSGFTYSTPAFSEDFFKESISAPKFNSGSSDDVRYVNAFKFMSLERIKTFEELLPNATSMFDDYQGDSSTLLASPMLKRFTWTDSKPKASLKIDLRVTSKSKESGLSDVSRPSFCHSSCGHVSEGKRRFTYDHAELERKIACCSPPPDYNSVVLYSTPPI
The target is the same in test [5]. Conditions: at 1 µM.
Test [6] addresses Receptor-type tyrosine-protein kinase FLT3 (Homo sapiens) (UniProt P36888). Conditions: at 0.1 µM.
For test [7] the target is unchanged. Conditions: at 1 µM.
The subject of test [8] is T1, Receptor-type tyrosine-protein kinase FLT3 (Homo sapiens), P36888 [D835Y].
T1 sequence (whole entry): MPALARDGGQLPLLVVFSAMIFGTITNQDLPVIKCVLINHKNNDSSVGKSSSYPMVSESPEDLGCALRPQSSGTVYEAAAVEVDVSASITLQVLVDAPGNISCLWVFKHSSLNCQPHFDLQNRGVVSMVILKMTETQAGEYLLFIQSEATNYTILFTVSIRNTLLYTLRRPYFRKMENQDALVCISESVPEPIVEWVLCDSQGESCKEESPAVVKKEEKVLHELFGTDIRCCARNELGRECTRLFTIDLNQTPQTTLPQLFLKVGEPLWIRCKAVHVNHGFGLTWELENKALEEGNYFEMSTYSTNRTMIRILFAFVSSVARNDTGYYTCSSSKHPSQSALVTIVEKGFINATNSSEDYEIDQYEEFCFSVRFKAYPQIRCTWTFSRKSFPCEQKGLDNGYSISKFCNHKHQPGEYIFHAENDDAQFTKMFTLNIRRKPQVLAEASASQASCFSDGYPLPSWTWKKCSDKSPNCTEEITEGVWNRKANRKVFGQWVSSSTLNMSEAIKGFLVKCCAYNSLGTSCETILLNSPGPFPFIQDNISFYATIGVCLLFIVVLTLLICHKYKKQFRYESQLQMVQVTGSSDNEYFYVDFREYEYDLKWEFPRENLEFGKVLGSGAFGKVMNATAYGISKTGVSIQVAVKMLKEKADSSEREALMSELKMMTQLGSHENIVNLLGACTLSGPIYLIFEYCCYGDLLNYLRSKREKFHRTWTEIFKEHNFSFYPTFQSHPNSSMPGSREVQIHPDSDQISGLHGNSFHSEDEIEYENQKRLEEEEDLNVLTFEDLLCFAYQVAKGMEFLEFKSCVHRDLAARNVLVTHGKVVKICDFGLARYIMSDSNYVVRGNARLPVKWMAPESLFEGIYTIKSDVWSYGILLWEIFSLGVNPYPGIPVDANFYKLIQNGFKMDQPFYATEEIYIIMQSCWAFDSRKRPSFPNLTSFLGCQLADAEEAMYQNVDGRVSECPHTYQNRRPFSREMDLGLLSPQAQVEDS
Conditions: at 0.1 µM.

Test [9] addresses Non-receptor tyrosine-protein kinase TYK2 (Homo sapiens) (UniProt P29597). Particulars: at 1 µM.
Test [10] concerns the target T2, Tyrosine-protein kinase receptor TYRO3 (Homo sapiens) (UniProt Q06418).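 Further: reported percentages are averaged inhibition values of TYRO3 kinase activity.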
T2 sequence (whole entry): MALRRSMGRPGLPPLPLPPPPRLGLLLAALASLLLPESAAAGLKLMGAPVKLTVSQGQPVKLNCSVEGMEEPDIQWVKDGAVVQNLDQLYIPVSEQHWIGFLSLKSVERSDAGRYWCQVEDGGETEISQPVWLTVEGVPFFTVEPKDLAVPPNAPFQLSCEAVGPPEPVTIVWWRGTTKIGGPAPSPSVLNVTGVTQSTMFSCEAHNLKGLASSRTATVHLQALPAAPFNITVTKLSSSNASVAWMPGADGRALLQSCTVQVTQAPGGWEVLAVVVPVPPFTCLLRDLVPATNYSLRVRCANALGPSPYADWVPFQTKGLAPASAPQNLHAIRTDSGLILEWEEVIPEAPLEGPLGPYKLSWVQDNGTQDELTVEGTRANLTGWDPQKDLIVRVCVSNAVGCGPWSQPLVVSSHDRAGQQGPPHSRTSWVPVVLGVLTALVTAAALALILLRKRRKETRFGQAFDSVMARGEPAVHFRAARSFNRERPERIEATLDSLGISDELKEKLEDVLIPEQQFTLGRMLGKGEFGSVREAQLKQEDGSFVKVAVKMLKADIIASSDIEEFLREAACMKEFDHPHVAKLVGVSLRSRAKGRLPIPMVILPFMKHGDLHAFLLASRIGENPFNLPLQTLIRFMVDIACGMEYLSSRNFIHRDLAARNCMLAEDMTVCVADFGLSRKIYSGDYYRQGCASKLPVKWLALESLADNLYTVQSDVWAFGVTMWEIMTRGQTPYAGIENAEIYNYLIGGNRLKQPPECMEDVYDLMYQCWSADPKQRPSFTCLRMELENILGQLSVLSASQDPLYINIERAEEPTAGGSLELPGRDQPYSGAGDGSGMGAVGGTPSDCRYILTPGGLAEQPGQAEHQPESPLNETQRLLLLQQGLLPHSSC
Particulars: at 0.1 µM.

Sequence of Non-receptor tyrosine-protein kinase TYK2 (Homo sapiens) (P29597 whole entry): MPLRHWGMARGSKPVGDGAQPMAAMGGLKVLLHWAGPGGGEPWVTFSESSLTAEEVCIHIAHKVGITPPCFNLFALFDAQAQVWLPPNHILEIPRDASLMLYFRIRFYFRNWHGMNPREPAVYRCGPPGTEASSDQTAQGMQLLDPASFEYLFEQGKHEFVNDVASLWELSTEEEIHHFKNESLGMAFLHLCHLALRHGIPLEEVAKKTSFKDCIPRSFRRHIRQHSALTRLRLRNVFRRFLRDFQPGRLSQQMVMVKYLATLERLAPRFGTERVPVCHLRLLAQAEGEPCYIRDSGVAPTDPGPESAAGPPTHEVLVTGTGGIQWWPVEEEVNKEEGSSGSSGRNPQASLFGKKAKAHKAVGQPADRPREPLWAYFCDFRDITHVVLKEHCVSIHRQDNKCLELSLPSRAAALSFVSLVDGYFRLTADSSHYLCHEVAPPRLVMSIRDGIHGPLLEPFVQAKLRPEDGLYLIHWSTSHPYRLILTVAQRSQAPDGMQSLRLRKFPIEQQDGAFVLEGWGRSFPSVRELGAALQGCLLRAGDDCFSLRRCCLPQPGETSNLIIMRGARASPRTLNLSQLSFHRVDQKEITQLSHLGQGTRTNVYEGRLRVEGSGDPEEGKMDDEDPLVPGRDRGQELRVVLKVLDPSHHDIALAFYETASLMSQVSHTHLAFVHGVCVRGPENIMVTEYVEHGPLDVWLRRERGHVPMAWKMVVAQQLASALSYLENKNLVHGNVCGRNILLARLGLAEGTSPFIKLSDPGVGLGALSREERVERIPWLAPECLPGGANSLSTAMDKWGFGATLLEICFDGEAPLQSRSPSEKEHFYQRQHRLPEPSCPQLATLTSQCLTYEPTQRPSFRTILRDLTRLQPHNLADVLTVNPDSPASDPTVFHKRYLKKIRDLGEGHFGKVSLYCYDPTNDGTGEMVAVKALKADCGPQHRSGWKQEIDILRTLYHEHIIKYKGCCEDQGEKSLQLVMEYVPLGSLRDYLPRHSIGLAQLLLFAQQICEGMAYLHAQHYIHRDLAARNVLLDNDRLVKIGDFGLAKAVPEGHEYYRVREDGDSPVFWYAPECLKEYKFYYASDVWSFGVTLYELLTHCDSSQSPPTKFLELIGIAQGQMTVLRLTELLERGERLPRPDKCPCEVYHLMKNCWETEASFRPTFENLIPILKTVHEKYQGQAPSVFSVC
Sequence of Tyrosine-protein kinase Fgr (Homo sapiens) (P09769 2-529 limits assumed): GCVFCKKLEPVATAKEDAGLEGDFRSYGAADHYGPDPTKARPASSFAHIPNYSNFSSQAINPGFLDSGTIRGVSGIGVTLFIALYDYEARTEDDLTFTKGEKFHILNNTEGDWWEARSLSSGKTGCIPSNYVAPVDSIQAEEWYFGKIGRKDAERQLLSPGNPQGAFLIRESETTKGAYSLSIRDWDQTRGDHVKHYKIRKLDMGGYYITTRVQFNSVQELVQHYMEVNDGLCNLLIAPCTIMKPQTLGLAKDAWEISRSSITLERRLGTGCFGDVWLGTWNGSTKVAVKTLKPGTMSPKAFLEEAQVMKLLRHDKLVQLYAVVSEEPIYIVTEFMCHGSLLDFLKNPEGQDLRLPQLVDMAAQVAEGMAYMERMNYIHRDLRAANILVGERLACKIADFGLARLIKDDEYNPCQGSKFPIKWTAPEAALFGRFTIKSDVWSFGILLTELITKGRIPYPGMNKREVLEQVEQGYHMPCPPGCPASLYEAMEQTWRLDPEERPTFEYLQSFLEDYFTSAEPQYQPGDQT
Sequence of Fibroblast growth factor receptor 4 (Homo sapiens) (P22455 22-802 limits assumed): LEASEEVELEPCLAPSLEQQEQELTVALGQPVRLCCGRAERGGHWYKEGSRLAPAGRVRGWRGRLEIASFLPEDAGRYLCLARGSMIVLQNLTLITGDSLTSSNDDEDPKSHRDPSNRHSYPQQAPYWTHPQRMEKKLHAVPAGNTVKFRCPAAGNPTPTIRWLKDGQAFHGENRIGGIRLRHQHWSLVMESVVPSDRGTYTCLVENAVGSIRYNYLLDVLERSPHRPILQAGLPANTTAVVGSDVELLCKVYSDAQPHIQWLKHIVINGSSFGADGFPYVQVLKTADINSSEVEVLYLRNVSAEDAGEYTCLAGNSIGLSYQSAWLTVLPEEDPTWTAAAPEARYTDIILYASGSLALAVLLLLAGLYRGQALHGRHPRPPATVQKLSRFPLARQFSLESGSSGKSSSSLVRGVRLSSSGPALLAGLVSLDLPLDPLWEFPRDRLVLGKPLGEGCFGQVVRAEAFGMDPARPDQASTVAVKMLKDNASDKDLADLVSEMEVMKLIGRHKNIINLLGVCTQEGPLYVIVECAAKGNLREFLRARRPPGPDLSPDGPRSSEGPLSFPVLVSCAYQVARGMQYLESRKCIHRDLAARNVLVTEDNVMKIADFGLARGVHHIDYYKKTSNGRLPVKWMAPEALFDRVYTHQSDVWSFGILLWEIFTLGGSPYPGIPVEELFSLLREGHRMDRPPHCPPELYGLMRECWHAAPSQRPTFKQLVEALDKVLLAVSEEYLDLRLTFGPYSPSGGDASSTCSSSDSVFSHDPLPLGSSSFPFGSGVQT

One may read the inhibition as the relative decrease from the control value, in per cent. In the case of `CN1CCC(n2cnc(-c3ccc(F)cc3)c2-c2ccnc(NCCO)n2)CC1`, the inhibition stood at 0.38% in [1]; 5.33% in test [2]; 2.78% in test [3]; 1.32% in test [4]; 3.27% in test [5]; 1.5% in test [6]. The inhibition was 5.56% in [7], -2.58% in test [8], -4.71% in [9] and 3.69% in [10].

Regarding `O=C1Nc2ccccc2/C1=C1\CCc2cc(O)ccc21`, the inhibition in test [1] is 3.99%; in [2] it was 2.44%; in test [3], 15.4%; in test [4], 12.7%; in test [5], 25.7%; in test [6], 40.7%. In addition, the inhibition was found to be 85.5% in test [7], 27.1% in test [8], 6.88% in test [9] and 4.69% in test [10].

`CCCNc1cccc(-n2ncc3c(N/N=C/c4ccncc4)ncnc32)c1`: the inhibition is 3.38% in [1]; 18.9% in test [2]; 52% in test [3]; 2.98% in [4]; 19.7% in test [5]; 4.53% in test [6]. For the same molecule, the inhibition in test [7] was 17.6%; in test [8], 7.74%; in test [9], 4.3%; in test [10], 5.05%.

On to `N#Cc1ccc2c(-c3ccnc(NC4CC4)n3)c(-c3ccc(F)cc3)nn2c1`, for which the inhibition in test [1] is -0.59%; in [2] it was 1.68%; in test [3], 1.53%; in [4] it was 1.23%; in test [5] it was 3.07%; in [6], 0.32%. For the same molecule, the inhibition in [7] was -2.7%; in test [8], -5.78%; in [9] it was -2.44%; in [10], -1.24%.

For `Fc1ccc(Nc2nccc(-c3c(-c4ccc(C(F)(F)F)cc4)nn4ncccc34)n2)cc1F`, the inhibition was 3.24% in test [1]; -0.18% in test [2]; 4.23% in test [3]; 1.95% in [4]; 4.12% in [5]; 1.11% in test [6]. In addition, the inhibition is 4.52% in test [7], 0.57% in [8], -3.25% in [9] and 3.71% in test [10].

In the case of `COc1ccc2ncn(-c3cc(O[C@H](C)c4ccccc4C(F)(F)F)c(C(N)=O)s3)c2c1`, the inhibition in test [1] was 3.29%; in test [2], 0.34%; in test [3], 1.98%; in test [4] it was -2.14%; in test [5], 1.15%; in test [6], -1.48%. The inhibition in [7] is 8.06%; in test [8], -1.49%; in [9] it was -1.84%; in [10], -0.34%.

For `Fc1cccc(COc2ccc(Nc3ncncc3C#Cc3ccccc3)cc2Cl)c1`, the inhibition in [1] stood at 0.25%; in test [2], 5.41%; in test [3], 2.24%; in [4], 1.51%; in [5], 1.02%; in test [6], 2.67%. Besides, the inhibition in test [7] was 5.4%; in [8], 4.26%; in test [9], -1.45%; in test [10], 2.1%.

As to `FC(F)(F)CNc1nccc(-c2cnn3ncccc23)n1`, the inhibition in test [1] was -0.36%; in test [2] it was 2.09%; in test [3], 3.01%; in [4] it was -0.04%; in [5], 0.56%; in test [6], 0.41%. Also, the inhibition in test [7] is -1.47%; in test [8] it was -2.63%; in test [9], -2.6%; in [10], 0.93%.

As to `CC1=C(C(=O)Nc2ccc3[nH]nc(C)c3c2)C(c2ccc(C(F)(F)F)cc2)CC(=O)N1` (stereo not given), the inhibition is 2.06% in test [1]; 1.2% in test [2]; 3.75% in test [3]; 1.04% in test [4]; 5.46% in test [5]; -0.53% in test [6]. Moreover, the inhibition came to 3.38% in test [7], 0.37% in test [8], 37.5% in test [9] and 2.07% in test [10].

On to `CCS(=O)(=O)c1ccc(OC)c(Nc2ncc(-c3cccc(C(C)=O)c3)o2)c1`, for which the inhibition in [1] stood at 3.95%; in test [2], 13.2%; in test [3], 44.4%; in test [4], 3.88%; in [5], 17.2%; in test [6] it was 19.1%. In addition, the inhibition in test [7] was 69.8%; in test [8], 55.7%; in [9] it was -1.19%; in [10], 5.67%.

Take `CC(C)c1ccc(-c2cc(-c3c[nH]nc3-c3ccccn3)ccn2)cc1`: the inhibition in [1] is 0.16%; in [2] it was 0.18%; in [3] it was 1.8%; in test [4], 0.29%; in [5] it was 6.12%; in test [6], -2.11%. Besides, the inhibition in [7] is 2.26%; in [8], 1.43%; in [9] it was -0.96%; in test [10] it was 1.06%.

On to `Nc1nccc(-c2c(-c3ccc(F)cc3)ncn2C2CCNCC2)n1`, for which the inhibition in test [1] was -0.1% and 1.64%; in test [2], -0.15% and 1.9%; in test [3], 4.65% and 8.7%; in test [4] it was -0.52% and 1.63%; in test [5] it was -0.59% and 2.14%; in [6], -1.21% and 1.71%. Besides, the inhibition was -2.93% and 1.86% in test [7]; -8.75% and 1.68% in test [8]; 2.68% and 1.47% in test [9]; -2.12% and 1.7% in [10].

`COc1c(C(N)=O)cc(-c2ccc(Cl)cc2)cc1-c1ccc(S(N)(=O)=O)cc1`: the inhibition in test [1] is 2.25%; in test [2], 0.21%; in test [3] it was 2.86%; in test [4] it was -0.38%; in test [5], 2.07%; in [6], 1.63%. In addition, the inhibition is 3.25% in test [7], -1.44% in [8], -6.53% in test [9] and 2.09% in [10].

For the molecule `c1cnn2ncc(-c3ccnc(NCCCN4CCOCC4)n3)c2c1`, the inhibition in test [1] is 2.53%; in test [2], 2.2%; in test [3] it was 0.54%; in test [4], 1.65%; in test [5], 0.94%; in test [6], 0.76%. Besides, the inhibition is 1.48% in test [7], 0.21% in test [8], -3.09% in [9] and 3.23% in test [10].

In the case of `NS(=O)(=O)c1cccc(N/C=C2\C(=O)Nc3ccccc32)c1`, the inhibition in [1] is 3.92%; in test [2], 5.5%; in test [3], 13.8%; in [4] it was 7.92%; in test [5], 15.2%; in test [6], 5.75%. In addition, the inhibition in test [7] was 36.4%; in [8], 1.52%; in [9], -1.95%; in test [10] it was 3.33%.
